Hits are enriched below; roughly 19% of the tested compounds scored in any of these assays.
IL-1B inflam inh: blocks inflammasome-driven IL-1 beta release; THP-1 LPS/ATP IL-1B secretion, AlphaLISA, 16 h; stronger effect = lower value; AID 743279; activity change, % at 57.5 µM; actives 4.7% (n = 360,000); in the data active = activity change below about -50%; inconclusive = mostly about -30% to -49%; also: % is scaled to controls: 0 for no effect and ±100 for the full control effect
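THP-1 cells pretreated 1 hr with compounds (up to 57.5 uM final), then stimulated with LPS (250 ng/mL final) plus ATP (1.25 mM final); secreted IL-1B measured by AlphaLISA after 16 hr, decreased signal indicating inhibition.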
DT40 TDP1 no CPT: qHTS for Inhibitors of human tyrosyl-DNA phosphodiesterase 1 (TDP1): qHTS in cells in absence of CPT; DT40 Tdp1-/- hTDP1 cells, no CPT, ATP luminescence, 48 h; Potency, µM (titrated, usually from 46.2 µM), for inactives: at the top dose activity change, negative = growth inhibition, hits mostly inhibitors; actives 15% (n = 420,000); also: potency is read from the fitted curve at half-maximal effect; % is scaled to controls: 0 for no effect and ±100 for the full control effect; nearly all actives have a fitted effect of over 55% in size
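Seeded 400 DT40-hTDP1 cells/well (vehicle DMSO, no 20 nM CPT); pinned compounds; ≥48 hr at 37 °C; CellTiter-Glo luminescence as viability measure.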
SW480 rereplic: induces DNA re-replication in SW480 colon adenocarcinoma cells. SW480 DNA re-replication, Hoechst DNA content imaging, 48 h. Potency, µM (titrated, usually from 46.1 µM), without a hit: at the highest dose re-replication activation, usual class: activators. actives 1.8% (n = 340,000). AID 624297; also: potency is read from the fitted curve at half-maximal effect; % of control where 0% means no effect; nearly all actives have a fitted effect of over 55% in size
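Image-based DNA-content assay: after two days of treatment, nuclei were labelled with the DNA dye Hoechst and imaged, and hits were compounds raising the count of nuclei showing high fluorescence intensity.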
DT40 TDP1 CPT: growth inhibition of DT40 Tdp1-/-;hTDP1 cells with camptothecin (screen for TDP1 inhibitors) | AID 686979 | chicken DT40 Tdp1-/-;hTDP1 cells + 20 nM CPT, ATP luminescence, 48 h | actives 12% (n = 420,000) | Potency, µM (highest dose often 46.2 µM), for the others: at the highest dose activity change, negative = growth inhibition, hits mostly inhibitors; also: potency is read from the fitted curve at half-maximal effect; % is scaled to controls: 0 for no effect and ±100 for the full control effect; nearly all actives have a fitted effect of over 55% in size
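Chicken DT40 Tdp1-/- cells stably complemented with human TDP1 were seeded at 400 cells/well in medium containing 20 nM camptothecin, exposed to pin-transferred compounds, and grown at 37 °C for at least 48 hr. Viability was read as ATP luminescence.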
Chronic BCR inh: inhibitors of chronic active B-cell receptor signaling; ABC-DLBCL IkBa-CBG/CBR reporter, luminescence ratio, 4 h; Potency, µM (series often up to 46.1 µM), for inactives: at the highest dose activity change, negative = inhibition, actives largely listed as inhibitors; actives 0.05% (n = 340,000); AID 493014; active = well fitted inhibition curve with a large enough effect in the signal ratio, with a control signal flat, not every such curve was filed as active; inconclusive = small, poorly fitted or top-dose-only effect, or effect the other way, or a change in a side signal; the % refers to the signal ratio;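 also: potency is read from the fitted curve at half-maximal effect; plate controls were basal doxycycline-induced cells for no effect and cells given 10 µM MG132 for full effect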
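Cell line TMD8 (human ABC DLBCL), stably expressing tet-inducible CBG68-IkBa fusion and CBR; IMDM/0.5% FBS; cpd up to 46 uM; dox induction, 4 h, 37C/5% CO2; dual luminescence; green/red ratio; MG132 control.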
MCF10A rereplic: inducers of DNA re-replication in MCF 10A breast cells; AID 624296; actives 2.9% (n = 350,000); Potency, µM (highest dose often 46.1 µM), inactives show at the top dose activity, positive = re-replication, actives largely listed as activators; MCF 10A DNA re-replication, Hoechst nuclear intensity, 48 h; also: potency is read from the fitted curve at half-maximal effect; % of control where 0% means no effect; nearly all actives have a fitted effect of over 50% in size
Numbers without * were called inactive; [ ] = remark or other dose. Unless noted, calls follow the shape of the dose curve; as a rule, active = well fitted curve in the direction sought with a large enough effect; inconclusive = small, poorly fitted or top-dose-only effect, or another doubt; inactive = no such curve, though single readings can be large; an effect the other way counts as inactive or inconclusive.

For O=C(NCc1ccccc1)C(C1CC1)n1c(CSCCOc2ccccc2)nc2ccccc21 (centres undefined) the results were IL-1B inflam inh -16, DT40 TDP1 no CPT 16µM* and DT40 TDP1 CPT inconclusive.
Screening COc1ccc(NC(=O)c2ccc3c(c2)CCN3S(=O)(=O)c2ccc(C)cc2)cc1Cl returned DT40 TDP1 no CPT -13% and DT40 TDP1 CPT -24%.
For CC(C)(C)C(=O)NCc1ccc(C(=O)CSc2nnc(-c3ccncc3)n2C2CC2)s1 the results were IL-1B inflam inh 5, DT40 TDP1 no CPT -31%, SW480 rereplic -2%, DT40 TDP1 CPT -10%, Chronic BCR inh 2% and MCF10A rereplic -2%.
COC(=O)C1=CN(CCOC23CC4CC(CC(C4)C2)C3)C=C(C(=O)OC)C1c1ccsc1 was read as IL-1B inflam inh -27, DT40 TDP1 no CPT 12µM*, SW480 rereplic inconclusive, DT40 TDP1 CPT inconclusive, Chronic BCR inh 17% and MCF10A rereplic inconclusive.
Cc1ccccc1N=Cc1cc2c(cc1O)OC(N)=C(C#N)C2c1ccccc1 (centres undefined) was read as IL-1B inflam inh 14, DT40 TDP1 no CPT inconclusive, SW480 rereplic inconclusive, DT40 TDP1 CPT inconclusive, Chronic BCR inh inconclusive and MCF10A rereplic 18µM*.
For CN1CCN(c2nc(-c3cccnc3)nc3scc(-c4ccccc4)c23)CC1 the results were IL-1B inflam inh -52*, DT40 TDP1 no CPT 23µM*, SW480 rereplic inconclusive, DT40 TDP1 CPT inconclusive, Chronic BCR inh inconclusive and MCF10A rereplic 18µM*.
For C#Cc1ccc([C@H]2C=C(C(=O)N3CCN(Cc4ccc5c(c4)OCO5)CC3)O[C@@H](OCc3ccc(CO)cc3)C2)cc1 the results were IL-1B inflam inh 0, DT40 TDP1 no CPT inconclusive, SW480 rereplic inconclusive, DT40 TDP1 CPT inconclusive, Chronic BCR inh inconclusive and MCF10A rereplic 26µM*.
Screening CC(C)(C)c1nnc(NC(=O)C2CCN(c3ncccn3)CC2)s1 returned IL-1B inflam inh 28, DT40 TDP1 no CPT -30%, SW480 rereplic 0%, DT40 TDP1 CPT -7%, Chronic BCR inh inconclusive and MCF10A rereplic -8%.
For Cc1ccc(-c2nnc(SCC(=O)c3ccc(Cl)cc3)n2-c2ccccc2)cc1 the results were DT40 TDP1 no CPT 8.2µM*, DT40 TDP1 CPT 4.6µM* and Chronic BCR inh inconclusive.
`CNS(=O)(=O)c1cn(CC(=O)N2CCN(c3cccc(Cl)c3)CC2)cc1S(=O)(=O)NC` gave DT40 TDP1 no CPT 26µM* and DT40 TDP1 CPT inconclusive.
Screening CN(C)CCNC(=O)c1cc2c(s1)-c1ccc(Cl)cc1SC2 returned IL-1B inflam inh -20, DT40 TDP1 no CPT 8.2µM*, SW480 rereplic inconclusive, DT40 TDP1 CPT 2.6µM*, Chronic BCR inh inconclusive and MCF10A rereplic 21µM*.
`Cc1ccc(N(O)C(C)(C)C)cc1` gave IL-1B inflam inh 4, DT40 TDP1 no CPT 16µM*, SW480 rereplic 1%, DT40 TDP1 CPT 23µM* and MCF10A rereplic 2%.
For CN(C(=O)C1CCC(CNS(=O)(=O)c2cccc3cccnc23)CC1)C1CCCCC1 (centres undefined) the results were IL-1B inflam inh -17, DT40 TDP1 no CPT 15µM*, SW480 rereplic inconclusive, DT40 TDP1 CPT inconclusive, Chronic BCR inh 0% and MCF10A rereplic 13%.
CCCCNC(=O)c1ccc2nc(-c3ccco3)c(-c3ccco3)nc2c1 was read as IL-1B inflam inh -7, DT40 TDP1 no CPT inconclusive, SW480 rereplic -3%, DT40 TDP1 CPT inconclusive, Chronic BCR inh 18% and MCF10A rereplic -9%.
`CCOc1ccccc1CNS(=O)(=O)c1ccc(-c2cnc(C3CC3)o2)cc1` gave IL-1B inflam inh 32, DT40 TDP1 no CPT 0.65µM*, SW480 rereplic inconclusive, DT40 TDP1 CPT 0.82µM*, Chronic BCR inh inconclusive and MCF10A rereplic 1.3µM*.
`Cc1cc(C)cc(NC(=O)CCc2nc3sc4c(c3c(=O)[nH]2)CCCC4)c1` gave IL-1B inflam inh -4, DT40 TDP1 no CPT 10µM*, SW480 rereplic inconclusive, DT40 TDP1 CPT 4.6µM*, Chronic BCR inh inconclusive and MCF10A rereplic inconclusive.
Screening O=C(NC1CCCCC1)C1CC(=O)N(CCc2ccc(F)cc2)C1 (centres undefined) returned IL-1B inflam inh -9, DT40 TDP1 no CPT -1%, SW480 rereplic -12%, DT40 TDP1 CPT -5%, Chronic BCR inh 1% and MCF10A rereplic 10%.
`COc1cc(F)c(C2=CC(=O)C[C@H](c3ccc4c(c3)OCO4)C2)cc1F` gave IL-1B inflam inh -25, DT40 TDP1 no CPT -27%, SW480 rereplic -4%, DT40 TDP1 CPT -12%, Chronic BCR inh 0% and MCF10A rereplic -5%.
CCN(CC)CCCC(C)Nc1cc(/C=C/c2ccccc2Cl)nc2cc(Cl)ccc12 (centres undefined) was read as DT40 TDP1 no CPT 0.89µM*, SW480 rereplic 16%, DT40 TDP1 CPT 0.63µM* and MCF10A rereplic 23%.
For CCCCC[C@]12Cc3ccccc3C(O1)C1=C(CC(C)(C)CC1=O)O2 the results were Chronic BCR inh 0%[9.22 µM].
For Clc1nssc1=Nc1ccccc1 the results were IL-1B inflam inh -29, DT40 TDP1 no CPT 15µM*, SW480 rereplic -4%, DT40 TDP1 CPT 16µM*, Chronic BCR inh inconclusive and MCF10A rereplic -4%.
COC(=O)c1ccc(NC(=O)Cn2ccn3nc(-c4ccc(OC)cc4)cc3c2=O)cc1 was read as DT40 TDP1 no CPT -1% and DT40 TDP1 CPT -3%.
For O=C(Cc1ccc(NC(=O)C2CCCN(C(=O)CCc3ccccc3)C2)cc1)Nc1cccc(C(=O)N2CCCC2)c1 (centres undefined) the results were IL-1B inflam inh 7, DT40 TDP1 no CPT 13µM*, SW480 rereplic 3%[9.22 µM], DT40 TDP1 CPT 23µM* and MCF10A rereplic inconclusive.
`O=C(Nc1nnc([C@H]2C[C@H](O)[C@@H](CO)O2)s1)NC1CCCCC1` gave IL-1B inflam inh -13, DT40 TDP1 no CPT 7% and DT40 TDP1 CPT 14%.
For O=C(NCCOc1ccc(F)cc1)C1CCC(=O)N(CCc2ccccn2)C1 (centres undefined) the results were IL-1B inflam inh 19, DT40 TDP1 no CPT -3%, SW480 rereplic -13%, DT40 TDP1 CPT -5%, Chronic BCR inh 5% and MCF10A rereplic 1%.
CCN(CC)C(=O)C(Sc1nnnn1-c1ccc(O)cc1)c1ccccc1 (centres undefined) was read as IL-1B inflam inh -74*, DT40 TDP1 no CPT inconclusive, SW480 rereplic -87%, DT40 TDP1 CPT -29%, Chronic BCR inh 14% and MCF10A rereplic -17%.
For Ic1ccc(Nc2nc(NCCN3CCOCC3)nc(N3CCOCC3)n2)cc1 the results were DT40 TDP1 no CPT 2.8µM* and DT40 TDP1 CPT 5µM*.
COc1ccc(-c2noc(CSCC(=O)Nc3ccc(C)cc3Br)n2)cc1OC was read as DT40 TDP1 no CPT -22% and DT40 TDP1 CPT -30%.

Bioassay records (PubChem)
